Ba CapD inh: CapD enzyme inhibition. 140,000 tested, 0.23% active. purified CapD enzyme, fluorescence intensity read-out; hits give low values. z-score (no concentration beside the values); in the data active = z-score mostly below about -2.9, no sharp cut-off; inactive = mostly above about -1.9
AID504770: growth inhibitors of E. coli YBA685 in a screen for V. cholerae RctB (chromosome II replication) inhibitors. E. coli YBA685 rctB-dependent plasmid, OD600 growth, 3 h; hits give low values. z-score (no concentration beside the values). 130,000 tested, 0.27% active. AID 504770; in the data active = z-score below about -2, passing the limit was not always enough
Numbers without * were called inactive; nt = no result shown; ! = a repeat was not active. Sampled rows, rich in hits. Any-hit rate of the full collection: about 0.4%.

SMILES	Ba CapD inh	AID504770
CC1(C)CC(Nc2ncnc3sccc23)CC(C)(C)N1	nt	-0.2
COC(=O)CCN1C(=O)/C(=C\c2ccc(O)c(OC)c2)SC1=S	-0.13	0
COC(=O)CCc1c(C)nn(-c2ccc(C(=O)N3CCN(C(=O)OC(C)(C)C)CC3)cc2)c1C	0.26	nt
O=C1C=CC(=O)N1c1ccccc1F	nt	-4.7*
Cc1cc(C)n(-c2ccc(N=NC3=C(O)CCCC3=O)cc2)n1	-4.4*	-0.25
COc1ccc(NC(=O)CS(=O)(=O)c2cccc(C(F)(F)F)c2)cc1	0.46	nt
CC(=O)N1CCCCC1c1cccnc1.O=[N+]([O-])O.[Ag] (centres undefined)	1.9	-5.5*
Cc1cc2[nH]c(=O)c(=O)[nH]c2cc1S(=O)(=O)N1CCCCC1	28	-2.5*
Nc1ccccc1C(=O)Cc1ccccc1	6.4	0.65
COc1ccc(C2=NN(C(=O)CSc3nnc(CNC(=O)c4cccc(C)c4)n3C)C(c3ccc(OC)cc3)C2)cc1 (centres undefined)	1.4	nt
O=C(O)CCN1C(=O)/C(=C/c2ccco2)SC1=S	-6.1*	nt
Cc1cccc2cc(CNCc3ccco3)c(=O)[nH]c12	nt	-0.45
Cc1ccc(S(=O)(=O)Nc2ccc(N=NN3CCCCC3)cc2)cc1	nt	-6.8*
COc1nc(N)nc(SC)n1	0.12	nt
CCN1CCN(C(c2cccs2)C(C)NC(=O)Cc2cccs2)CC1 (centres undefined)	0.17	0.1
C/C(=C\C(=O)c1ccc(C)cc1)N1CCOCC1	-0.18	-0.2
COc1ccc(CCNC(=O)c2ccccc2OC)cc1	nt	0.75
CN(C)c1ccc(CN(CC2CCCO2)S(=O)(=O)c2ccccc2C#N)cc1 (centres undefined)	nt	0.7
CCOC(=O)c1nc2ccccc2n(C(C)=O)c1=O	-6.6*	-0.25
N#Cc1ccc(CSc2nnc(-c3cccs3)n2CC2CCCO2)cc1 (centres undefined)	nt	-2.5*
CCN1CSC(=S)N(Cc2ccc(OC)cc2)C1	-0.28	1.4
COc1ccccc1C(=O)OCC(=O)c1ccc(Cl)cc1	0.42	nt
Cc1ccc(S(=O)(=O)NCCc2ccncc2)cc1	0.21	nt
O=S(=O)(NC1=NCCS1)c1ccc(N=NN2CCCCC2)cc1	nt	-1.3
c1ccc(-c2cnc3nonc3n2)cc1	-1.9	-3*
SMILES	Ba CapD inh	AID504770
N#CC(c1cccs1)N1CCOCC1 (centres undefined)	-0.16	nt
O=C(/C=C/c1cccs1)N(Cc1ccccn1)c1nc2ccccc2s1	nt	1.3
Cc1c(C(=O)/C=C/N(C)C)nnn1-c1ccc(Cl)c(Cl)c1	0.09	0.25
Cc1ccccc1N1CCN(C(=O)c2c(C)oc3cc4c(C(=O)N5CCN(c6ccccc6C)CC5)c(C)oc4cc23)CC1	-0.59	-3.3*
CNC(=O)c1cccc(S(=O)(=O)N(C)C)c1	-0.13	-0.7
CN(C)/C=C/C(=O)c1ccsc1	-6.3*	-1.6
N#Cc1ccc(Cn2cnc3ccccc32)cc1	-0.34	1.8
Nc1nnc(N2CCCCC2)s1	-0.38	-0.95
CCOc1cc(Br)c(Br)c(/C=C2\SC(=S)N(CC(=O)O)C2=O)c1O	-3.8*	nt
Cn1ncc(Br)c1C(=O)NN	0.18	0.2
CCN(CC)c1ccc(CNc2ccc3c(c2)ncn3C)cc1	57	-0.4
COc1ccc(-c2cc(-c3ccccc3)nc(SCC#N)c2C#N)cc1	10	nt
O=C(/C=C(\O)c1ccccc1)C(F)(F)C(F)F	-1.9	-3.5*
COc1cc(/C=C2\C(=O)NC(=S)N(c3ccccc3C)C2=O)cc([N+](=O)[O-])c1O	-6*	nt
CCc1ccccc1NC(=O)CN1CCN(Cc2ccccc2C)S1(=O)=O	0.52	-3.5*
N#CC(C#N)=Cc1ccc(O)c(Cl)c1	-5.4*	-0.8
COCCNC(=O)c1ccccc1NC(=O)N(C1CC1)C1CCN(Cc2ccccc2)CC1	1.7	nt
C[C@H]1c2cccc(O)c2C(O)=C2C(=O)[C@]3(O)C(O)=C(C(N)=O)C(=O)[C@@H](N(C)C)[C@@H]3[C@@H](O)[C@@H]21	1.3	-0.25
COc1cc2c(cc1OC)C(C)N(C(=O)c1ccccc1)CC2 (centres undefined)	0.81	2.2
CC(C)(C)c1[nH]oc(=O)c1N=O	-2.6	-7.3*
Cn1sc(=O)c2ccc(S(=O)(=O)NCCc3ccncc3)cc21	11	-2.5*
O=C1NC(=S)S/C1=C\C=C\c1ccccc1	-4*	-0.4
COC(=O)CN1C(=S)N(C)C(=O)/C1=C/c1ccco1	-4.1*	-0.85
CCCc1cc2c(=O)c(-c3ccc4c(c3)OCCO4)c(C(F)(F)F)oc2c(C=[N+](C)C)c1O	-1.5	-1
Nc1cc(-c2ccc(Br)cc2)no1	0.75	-0.15
SMILES	Ba CapD inh	AID504770
OCCN1CCN(C(c2ccccc2)c2ccc3cccnc3c2O)CC1 (centres undefined)	-5.2*	2.9
CCCN1CSC(=S)N(CCC)C1	-0.44	-1
CN(C)Cc1ccccc1C#N	nt	-0.35
CC(OC(=O)c1ccccc1F)C(=O)N1CCc2ccccc21 (centres undefined)	nt	-0.8
C[C@H]1c2cccc(O)c2C(O)=C2C(=O)C3(O)C(O)=C(C(N)=O)C(=O)[C@@H](N(C)C)[C@@H]3[C@@H](O)[C@@H]21 (some centres undefined)	-0.36	nt
CCCOP(=O)(OCCC)C(NC(=O)c1ccccc1)=C(Sc1ccc(Cl)cc1)Sc1ccc(Cl)cc1	0.16	nt
N#Cc1cc2c(nc1SCC(=O)N1CCCCC1)CCCC2	-0.79	-0.05
NC(=O)c1cc(-c2ccc(Cl)cc2)no1	-0.42	-0.8
CCc1ccc(NS(=O)(=O)c2ccc3[nH]cc(C(=O)N4CCCC4)c(=O)c3c2)cc1	-5.9*	-0.05
CN(C)/N=C/c1ccc(/C=N/N(C)C)o1	nt	0.05
N=C1SCC(=O)N1c1nccs1	-3.2	-4.6*
O=C(CCn1c(=O)c2ccccc2n(Cc2cc(=O)n3ccccc3n2)c1=O)NCc1ccc2c(c1)OCO2	1.7	0.05
O=C(O)c1cc2ccccc2[nH]1	nt	0.45
Cc1ccc(-c2nnn(CC(=O)c3ccc4[nH]c(=O)[nH]c4c3)n2)cc1	nt	0.05
COc1cc(OC)c(OC)cc1/C=C1/SC(=S)N(CC(=O)O)C1=O	-3.8*	nt
COc1ccc(N(C(=O)C(C)C)S(=O)(=O)c2cccs2)cc1	-7*	-0.6
CC(C)(C)c1cc2nc(C(F)(F)F)cc(N3CCN(C(=O)OCCN4CCN(Cc5ccc6ccccc6c5)CC4)CC3)n2n1	40	nt
CCOC(=O)c1c(C)oc2ccc(OCC(=O)c3ccc(Br)cc3)cc12	-0.13	nt
O=S(=O)(NC1CC2CCC1C2)c1cccs1 (centres undefined)	0.24	-0.75
O=C(Nc1c[nH]c(=O)[nH]c1=O)NC1CCCC1	-0.12	-0.6
Cc1cc(C)c(-c2ccc3cccnc3n2)c(O)c1	-0.85	nt
O=C(CSc1nc2ccc(N3C(=O)C4C5C=CC(C5)C4C3=O)cc2s1)NC1CCCCC1 (centres undefined)	-0.3	nt
COc1ccc(CCN2C(=O)C3C(C(=O)Nc4cc(C)on4)C4(C)C=CC3(O4)C2C(=O)NC2CCCCC2)cc1 (centres undefined)	nt	-0.4
O=C(CCC1CCCCC1)Nc1c[nH]c(=O)[nH]c1=O	nt	-2.2*
Cn1c(N/C(=C\C(=O)c2cccs2)C(F)(F)F)nc2ccccc21	-1.9	-2.7*
SMILES	Ba CapD inh	AID504770
O=C(O)c1coc(=O)c(Br)c1	-0.78	-4.7*
N#C/C(=C\c1ccco1)C(N)=S	nt	-1.2
O=C(O)c1cc2ccccc2cn1	0.46	nt
Cc1ccc2c(c1C)NC(C(=O)O)C1CC=CC21 (centres undefined)	nt	-0.15
O=C1NC(=O)C2C3C=CC(O3)C12 (centres undefined)	-0.14	-3.5*
CC(N)CCCC(C)(C)O (centres undefined)	-4.1*!	0
O=C(NCCOc1cccc2cccnc12)c1cc(C(F)(F)F)cc(C(F)(F)F)c1	2.9	nt
CCC(=O)N(c1nnc(SCC(=O)N2CCCC2=O)s1)C1CC1	nt	0.6
COc1cc(C(=O)Nc2c3c(nn2-c2ccc(F)cc2)CS(=O)(=O)C3)cc(OC)c1OC	-0.98	-3.1*
O=C(c1ccccc1)N1CCN(C(=O)c2nn3c(c2Cl)NC(c2ccco2)CC3C(F)(F)F)CC1 (centres undefined)	-0.2	nt
C=CCSc1nnc(NC(=O)C2C(C=C(Cl)Cl)C2(C)C)s1 (centres undefined)	-1.8	1.1
COc1cc2c(C(=O)N3CCN(c4ccccc4C)CC3)c(C)oc2cc1Br	0.82	1.4
